The panel holds about 83,000 compounds, 20% with a hit somewhere; the sample as a whole holds those more often.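 Plates (96-well) were seeded with cells, treated with compound at one concentration, and incubated for 48 hours before percent growth was determined.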 The source made the active and inactive calls. The calls were made as follows: active = growth percent below 10; inactive = the rest.

One assay has as its system 786-0 renal. Kind of assay: NCI-60 one-dose screen, 48 h (100 = growth as untreated, 0 = no growth, -100 = all killed). The following applies: 10 µM unless noted.
For the compound `COc1ccc(-c2ccc3c4c(cccc24)C(=O)N(N2C(=O)c4cccc5cccc(c45)C2=O)C3=O)cc1`, the growth was 99.2% (inactive). On the same count and under the same terms, next, `N#Cc1c(NC(=O)c2ccc(F)c(Cl)c2)sc2c1CCC(=O)C2`: 21.3% (inactive). On the same count and under the same terms, next, `Nc1ccc(-c2nnc(SCc3ccc(O)c4ncccc34)o2)cc1`: 7.93% (active).

In the case of `IP(CCCCCCCCCCSc1n(Cc2ccc3ccccc3c2)c(-c2ccccc2)c(-c2ccccc2)[n+]1Cc1ccc2ccccc2c1)(c1ccccc1)(c1ccccc1)c1ccccc1`, the growth is -56.2% (active). On the same count and under the same terms, next, `Cc1cc(Cl)cc(NS(=O)(=O)c2ccc(-c3cnc(C4CC4)o3)cc2)c1`: 49.4% (inactive); `COc1cc(/C=N/n2cnc3oc(-c4ccccc4)cc3c2=N)cc(CN2CCCCC2)c1O`: -79.5% (active).

As to `CCOC(=O)c1c(NC(=O)c2ccc(C(C)(C)C)cc2)sc2cc(OCCN3CCCCC3)ccc12`, the growth was 75.5% (inactive).

In the case of `NS(=O)(=O)Oc1ccc2nc(Nc3ccc(F)c(F)c3)ccc2c1`, the growth was 89.6% (inactive). On the same count and under the same terms, for `CC(=O)c1sc(Nc2cccc(Nc3nc(C)c(C)s3)c2)nc1C` the value was 55.7% (inactive); for `CCCCCCNC(=O)Oc1ccc(/C(=C(\C)c2ccc(OC)cc2)c2ccc(OCCN(C)C)cc2)cc1`, 62.3% (inactive). Same read-out and setting: for `Cc1cccc(NC(c2cc3cccc4ccc5cccc2c5c43)c2nnnn2C(C)(C)C)c1C` (centres undefined) the value was 97.6% (inactive). On to `CCOC(=O)c1c(NCC(=O)Nc2cccc([N+](=O)[O-])c2)sc2c1CCCC2`, for which the growth was -32% (active). On to `O=c1oc2ccc(-c3ccc(F)cc3F)cc2c(=O)n1-c1ccc(F)c(F)c1`, for which the growth is 10.2% (inactive). Take `Brc1cccc(/C=N/Nc2nc(N/N=C/c3cccc(Br)c3)nc(N3CCOCC3)n2)c1`: the growth is 24.5% (inactive).

As to `N#C/C(=C\c1ccc2ccccc2c1)C(=O)Nc1sc2c(c1C#N)CCC2`, the growth is 99.6% (inactive).

The subject of a further assay is COLO 205 colon. The assay is described as above. The following applies: 10 µM unless noted.
As to `COc1cc(C2=NN(C(C)=O)C(c3ccc(N4CCOCC4)cc3)C2)cc(OC)c1OC` (centres undefined), the growth is 106% (inactive). On the same count and under the same terms, next, `COc1ccc([C@H]2c3[nH]c4ccccc4c3C[C@@H]3C(=O)N(C4CCN(Cc5ccccc5)CC4)CC(=O)N23)c(OC)c1`: 67.1% (inactive). As for `COc1ccc([C@H]2[C@H](O)C(=O)N2c2cc(OC)c(OC)c(OC)c2)cc1Cl`, the growth is -79.3% (active). Consider `COc1ccc(/C=C/C(=O)c2nnn(-c3ccc(C(=O)O)cc3)c2C)cc1OC`, for which the growth was 109% (inactive).

As for `O=[N+]([O-])c1ccc(-c2nnc(SCc3ccc(O)c4ncccc34)n2-c2ccccc2)cc1`, the growth was 110% (inactive). `O=C(NCCCNc1cc(-c2cn(-c3ccccc3)nc2-c2cccc(O)c2)ccn1)Nc1cccc(C(F)(F)F)c1`: the growth is 3.19% (active). The same measure, in the same setting: next, `CC(C)C(=O)Nc1ccc(-c2nc(-c3cccc(O)c3)c(-c3ccnc(Br)c3)[nH]2)cc1`: 59.3% (inactive). The same measure, in the same setting: for `Cc1cc(F)cc(NS(=O)(=O)c2ccc(-c3cnc(C4CC4)o3)cc2)c1` the value was 1.45% (active). Consider `CCOC(=O)c1c(NCC(=O)Nc2cccc(Cl)c2)sc2c1CCCC2`, for which the growth is 101% (inactive). Still for that read-out and setting: next, `O=S(=O)(Nc1cc(Cl)cc(Cl)c1)c1ccc(-c2cnc(C3CC3)o2)cc1`: 14.2% (inactive); `COc1cc2c3c(n(CCCNC4CCC4)c(=O)c2cc1OC)-c1cc2c(cc1C3=O)OCO2`: -79.9% (active); `CCOC(=O)Nc1cccc(-n2cnc3cc(-c4ccc(O)cc4)ccc32)c1`: -4.06% (active). The same measure, in the same setting: for `CC(=O)NC(C)(C)C(=O)N[C@@H](C)C(=O)NC(C)(C)C(=O)N[C@@H](C)C(=O)NC(C)(C)C(=O)N[C@@H](C)C(=O)N[C@@H](CCC(N)=O)C(=O)NC(C)(C)C(=O)N[C@H](C(=O)NC(C)(C)C(=O)NCC(=O)N[C@@H](CC(C)C)C(=O)NC(C)(C)C(=O)N1CCC[C@H]1C(=O)N[C@H](C(=O)NC(C)(C)C(=O)NC(C)(C)C(=O)N[C@@H](CCC(N)=O)C(=O)N[C@@H](CCC(N)=O)C(=O)N[C@H](CO)CC1CCCCC1)C(C)C)C(C)C` the value was -12% [5 µM] (active). Consider `Cc1nn(-c2ccc(Cl)cc2)c(C)c1N=Nc1ccc2oc(=O)ccc2c1`, for which the growth was 105% (inactive). The same measure, in the same setting: next, `O=C(NCCNc1cc(-c2cn(-c3ccccc3)nc2-c2cccc(O)c2)ccn1)Nc1ccc(Cl)c(C(F)(F)F)c1`: 92.9% (inactive); `CN(c1ccc(Br)cc1)S(=O)(=O)c1ccc(-c2cnc(C3CC3)o2)cc1`: 4.79% (active); `CC(C)C[C@H]1C(=O)O[C@H](C(C)C)C(=O)N(C)[C@@H](C(C)C)C(=O)O[C@H](C(C)C)C(=O)N(C)[C@@H](C(C)C)C(=O)O[C@H](C(C)C)C(=O)N1C`: -89% (active).

With `CCCC(=O)NC(c1cccnc1)c1cc(Cl)c2cccnc2c1O` (centres undefined), the growth is 30.8% (inactive).

Turning to `Nc1nc(-c2cccc([N+](=O)[O-])c2)c(N=Nc2ccccc2[N+](=O)[O-])s1`, the growth was 93.7% (inactive).

In the case of `C/C(=N\NC(=O)CSc1nc2sc3c(c2c(=O)n1-c1ccccc1)CCC(C)C3)c1ccc(Cl)cc1` (centres undefined), the growth was 26.5% (inactive). In the case of `C#C[C@]1(O)CC[C@H]2[C@@H]3CC=C4c5sc(Nc6nc(C)cc(OC)n6)nc5CC[C@]4(C)[C@H]3CC[C@@]21C`, the growth was 78.5% (inactive). The same measure, in the same setting: for `CN1CCN(c2ccc(NC(=O)Nc3ccc4c(ccn4-c4cccc(C(N)=O)n4)c3)cc2C(F)(F)F)CC1` the value was 44.4% (inactive); for `COc1ccc(NS(=O)(=O)c2ccc(-c3cnc(C4CC4)o3)cc2)cc1Cl`, 12.4% (inactive); for `CC1OC(O[C@@H]2C(O)C(CO)OC(O[C@H]3COC(O[C@H]4CC[C@]5(C)[C@H]6CC[C@]78OC[C@@]9(CC[C@](C)(C=O)C[C@H]97)[C@H](O)C[C@@]8(C)[C@]6(C)CC[C@H]5C4(C)C)[C@@H](OC4OC(CO)[C@@H](O)[C@@H](O)[C@@H]4O)[C@@H]3O)[C@H]2OC2OC[C@@H](O)[C@@H](O)[C@@H]2O)[C@@H](O)[C@@H](O)[C@H]1O` (some centres undefined), -37.7% (active). `COc1ccc(-c2ccc3c4c(cccc24)C(=O)N(N2C(=O)c4cccc5cccc(c45)C2=O)C3=O)cc1`: the growth is 103% (inactive).

As to `N#Cc1c(NC(=O)c2ccc(F)c(Cl)c2)sc2c1CCC(=O)C2`, the growth is -50.2% (active). For the compound `Nc1ccc(-c2nnc(SCc3ccc(O)c4ncccc34)o2)cc1`, the growth was 1.77% (active).

On to `IP(CCCCCCCCCCSc1n(Cc2ccc3ccccc3c2)c(-c2ccccc2)c(-c2ccccc2)[n+]1Cc1ccc2ccccc2c1)(c1ccccc1)(c1ccccc1)c1ccccc1`, for which the growth is -55.2% (active). Regarding `Cc1cc(Cl)cc(NS(=O)(=O)c2ccc(-c3cnc(C4CC4)o3)cc2)c1`, the growth was 2.78% (active). Still for that read-out and setting: next, `COc1cc(/C=N/n2cnc3oc(-c4ccccc4)cc3c2=N)cc(CN2CCCCC2)c1O`: 11.7% (inactive); `CCOC(=O)c1c(NC(=O)c2ccc(C(C)(C)C)cc2)sc2cc(OCCN3CCCCC3)ccc12`: 25.6% (inactive); `NS(=O)(=O)Oc1ccc2nc(Nc3ccc(F)c(F)c3)ccc2c1`: 93.8% (inactive).

For `CC(=O)c1sc(Nc2cccc(Nc3nc(C)c(C)s3)c2)nc1C`, the growth is 77.7% (inactive). Consider `CCCCCCNC(=O)Oc1ccc(/C(=C(\C)c2ccc(OC)cc2)c2ccc(OCCN(C)C)cc2)cc1`, for which the growth is 90.4% (inactive). Still for that read-out and setting: next, `Cc1cccc(NC(c2cc3cccc4ccc5cccc2c5c43)c2nnnn2C(C)(C)C)c1C` (centres undefined): 102% (inactive); `CCOC(=O)c1c(NCC(=O)Nc2cccc([N+](=O)[O-])c2)sc2c1CCCC2`: -56.2% (active); `O=c1oc2ccc(-c3ccc(F)cc3F)cc2c(=O)n1-c1ccc(F)c(F)c1`: 83.2% (inactive). With `Brc1cccc(/C=N/Nc2nc(N/N=C/c3cccc(Br)c3)nc(N3CCOCC3)n2)c1`, the growth is 23.8% (inactive). On the same count and under the same terms, for `N#C/C(=C\c1ccc2ccccc2c1)C(=O)Nc1sc2c(c1C#N)CCC2` the value was 115% (inactive).

The values are drawn from PubChem BioAssay (NCI).
